Consider 40 sequences from the supplement of paper PMC6555819.

For the first experiment, the system named is RARg:RXRa (NR concentration 270 nM, RXRa partner concentration 90 nM). The experiment can be described thus: PBM binding z-score (relative to random genomic background probes); higher = stronger binding; sequences stand for … in GC…GCGATTGACAGCGTAGAATGAAGG
The procedure, abridged:
(§1)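 Scanned fluorescence from custom Agilent 4×180K protein-binding microarrays was regression-normalized. Binding z-scores use random background probes as reference. Ligand-free nuclear receptor dimers were incubated on the arrays for 1 h and detected with antibodies against each partner (one per run).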
Consider ACTAGCAGGCCACGGGTCACTCAAGATTAGTCCG, for which the PBM binding z-score came out at 2.22.

Consider CCGACTGGGGCAAAGGTGACCATACTCAGTACGA, for which the PBM binding z-score is 1.9.

For the sequence TGAATGAGGCTAAAGATCAGGGAACGTGGCGTCG, the PBM binding z-score was -0.0145.

In turn, TCTTGCAGATCAACAGGAGGTTAAGAAAGATCGA registered a PBM binding z-score of 0.798.

For the sequence TAGCCTAGGTCACGCGGGCCAGTATAGTGTCGGC, the PBM binding z-score was 5.13.

The sequence GATACAGGGTCAAGGCCAGAGTGCGCGTATTGAT showed a PBM binding z-score of 5.48.

In turn, TCATAGAGGTAAATGCTAGGTGAAAGTCCGATCT gave a PBM binding z-score of 0.753.

TCTCGGAGGATACGAAAGGTCAGAGCTCGACATC: the PBM binding z-score was 4.12.

Consider ATACCAAGGTGATCGTGAGGTAGTTGATACTAAC, for which the PBM binding z-score came out at 0.422.

For the sequence ATCTCTAGGCAAGACTCAGTTCAGTGAAGAACGC, the PBM binding z-score was -0.279.

Consider GTACCAAGGTGAGTAGGTCGTTGATGAGTAGGCG, for which the PBM binding z-score turned out to be 0.89.

CCTCGGAGGACAACAGGAGGTCAGAGCGGCCAGA: the PBM binding z-score was 3.74.

Sequence TCTGGTAGATCAATAGAGGTTAAGAAAGTGCGCT returned a PBM binding z-score of 0.787.

GCGACTGGGGCAAAGCAGGTTACAATAAGGTTGG registered a PBM binding z-score of 0.682.

On to CCGACTGGGGCATAAGGTTACCACAAGCCAGCCC, for which the PBM binding z-score amounted to 1.8.

ATATGTAGGTTAAGGGTCATACAGGTTGGTTCGC displayed a PBM binding z-score of 5.01.

As for ACTATTAGTTGACTAAGGGCAACCGATACGACGC, the PBM binding z-score is 0.953.

Sequence TCTTGTAGATCAACACGAGGTTAAGAAAGATCGA showed a PBM binding z-score of 0.823.

As for TCGAGTAGCTTAGGGGCATTCAGAATGGCGTCGA, the PBM binding z-score is -0.284.

The sequence TCAATGAGGTTATAAGATCAGGGAACGTTGCAAA yielded a PBM binding z-score of 1.52.

With CCTACTGGGCCACGAAAGGTCATTGTTTCAGTGA, the PBM binding z-score came to 4.55.

In turn, GATACAGGGCCAGCTAGAGGCCAGAGTATGGAAA came in with a PBM binding z-score of 0.806.

GCTATTAGTTGAAAGGGCAACCTAATGATTCTCG showed a PBM binding z-score of 1.35.

Consider ATATGTAGGTTATCGGGTCATTCAGTTTGCGCAT, for which the PBM binding z-score was determined as 3.09.

In the case of CGTCCAAGGTCAGAGCGGTCAGTGAATGCCGAGT, the PBM binding z-score was 5.22.

Turning to TTACCAAGGTGAGCTGAGGTCGTTGTTCCAACTC, the PBM binding z-score was 1.31.

CCAGCCAGGTGAGAAGGTAACTCAGCCTCGATTA: the PBM binding z-score came out at 0.0253.

The sequence CCTAGCAGGCCAATCTGGCTCACTCAAGGCTTGA came in with a PBM binding z-score of -0.58.

In turn, CTTTACGGGTCACTCCAGGTTATAGCATCGGAGT returned a PBM binding z-score of 4.62.

In turn, CAAACTCGGTCACGAAAGGTCAAAGTCGAATGAC gave a PBM binding z-score of 7.03.

CTCGAAAAGTCGGTTGAGGTGAGTATACGGATAA yielded a PBM binding z-score of 0.446.

Take CGGCCAAGGTCAGAGAGGTCAGTGAATGCCGAGT: the PBM binding z-score came to 6.22.

Regarding CCTACTGGGCCAAGGTGATTGATCAGTCAAAGCA, the PBM binding z-score is -0.199.

TATACAGGGTCAAAGGCCAGACTACGAATGTCGA gave a PBM binding z-score of 5.73.

With ATAATGAGGTTATTAAGATCAGGGAATTGCGGTC, the PBM binding z-score is 1.39.

In turn, GCTGCTAGGTAAACTGATGGTCAGCTAAAGCTCG gave a PBM binding z-score of -0.174.

In turn, AGAATGAGGTTATTAAGACCAGGGAATTGCGGTC had a PBM binding z-score of 1.24.

ATCTCCAGGTAAGACTCAGTTCAGTGAAGAACGC: the PBM binding z-score came to 0.584.

Sequence CCAGACAGGTGAAAGGTAATTCAGTCTGGTACGC showed a PBM binding z-score of 1.04.

As for CTAACTAGGTCAAGAGGTCAAAGTCCGCTTCCCG, the PBM binding z-score is 8.23.

Another experiment deals with RARg homodimer (NR concentration 270 nM). The experiment is described as above. An outline of the steps:
as §1
As for ACTAGCAGGCCACGGGTCACTCAAGATTAGTCCG, the PBM binding z-score came out at 2.04.

CCGACTGGGGCAAAGGTGACCATACTCAGTACGA: the PBM binding z-score is 1.13.

In the case of TGAATGAGGCTAAAGATCAGGGAACGTGGCGTCG, the PBM binding z-score worked out at 0.0972.

In turn, TCTTGCAGATCAACAGGAGGTTAAGAAAGATCGA came in with a PBM binding z-score of 0.138.

Consider TAGCCTAGGTCACGCGGGCCAGTATAGTGTCGGC, for which the PBM binding z-score was 5.55.

With GATACAGGGTCAAGGCCAGAGTGCGCGTATTGAT, the PBM binding z-score was 5.27.

As to TCATAGAGGTAAATGCTAGGTGAAAGTCCGATCT, the PBM binding z-score is 0.235.

Turning to TCTCGGAGGATACGAAAGGTCAGAGCTCGACATC, the PBM binding z-score was 3.73.

In turn, ATACCAAGGTGATCGTGAGGTAGTTGATACTAAC came in with a PBM binding z-score of 0.424.

As to ATCTCTAGGCAAGACTCAGTTCAGTGAAGAACGC, the PBM binding z-score was found to be 0.0763.

In turn, GTACCAAGGTGAGTAGGTCGTTGATGAGTAGGCG registered a PBM binding z-score of 0.657.

The sequence CCTCGGAGGACAACAGGAGGTCAGAGCGGCCAGA came in with a PBM binding z-score of 3.91.

TCTGGTAGATCAATAGAGGTTAAGAAAGTGCGCT returned a PBM binding z-score of 0.391.

GCGACTGGGGCAAAGCAGGTTACAATAAGGTTGG yielded a PBM binding z-score of 0.779.

Sequence CCGACTGGGGCATAAGGTTACCACAAGCCAGCCC returned a PBM binding z-score of 1.2.

ATATGTAGGTTAAGGGTCATACAGGTTGGTTCGC came in with a PBM binding z-score of 3.57.

For ACTATTAGTTGACTAAGGGCAACCGATACGACGC, the PBM binding z-score came out at 1.33.

Consider TCTTGTAGATCAACACGAGGTTAAGAAAGATCGA, for which the PBM binding z-score was 0.361.

In the case of TCGAGTAGCTTAGGGGCATTCAGAATGGCGTCGA, the PBM binding z-score is -0.446.

Turning to TCAATGAGGTTATAAGATCAGGGAACGTTGCAAA, the PBM binding z-score came to 0.993.

CCTACTGGGCCACGAAAGGTCATTGTTTCAGTGA registered a PBM binding z-score of 4.31.

The sequence GATACAGGGCCAGCTAGAGGCCAGAGTATGGAAA registered a PBM binding z-score of 0.594.

The sequence GCTATTAGTTGAAAGGGCAACCTAATGATTCTCG came in with a PBM binding z-score of 1.38.

As to ATATGTAGGTTATCGGGTCATTCAGTTTGCGCAT, the PBM binding z-score is 2.5.

CGTCCAAGGTCAGAGCGGTCAGTGAATGCCGAGT showed a PBM binding z-score of 6.15.

TTACCAAGGTGAGCTGAGGTCGTTGTTCCAACTC yielded a PBM binding z-score of 0.592.

CCAGCCAGGTGAGAAGGTAACTCAGCCTCGATTA registered a PBM binding z-score of 0.00676.

With CCTAGCAGGCCAATCTGGCTCACTCAAGGCTTGA, the PBM binding z-score is -0.5.

The sequence CTTTACGGGTCACTCCAGGTTATAGCATCGGAGT gave a PBM binding z-score of 4.65.

As for CAAACTCGGTCACGAAAGGTCAAAGTCGAATGAC, the PBM binding z-score is 7.47.

Regarding CTCGAAAAGTCGGTTGAGGTGAGTATACGGATAA, the PBM binding z-score was found to be 0.172.

In the case of CGGCCAAGGTCAGAGAGGTCAGTGAATGCCGAGT, the PBM binding z-score was determined as 7.62.

As to CCTACTGGGCCAAGGTGATTGATCAGTCAAAGCA, the PBM binding z-score was -0.0733.

As for TATACAGGGTCAAAGGCCAGACTACGAATGTCGA, the PBM binding z-score was 5.23.

With ATAATGAGGTTATTAAGATCAGGGAATTGCGGTC, the PBM binding z-score came out at 1.21.

GCTGCTAGGTAAACTGATGGTCAGCTAAAGCTCG showed a PBM binding z-score of -0.241.

The sequence AGAATGAGGTTATTAAGACCAGGGAATTGCGGTC came in with a PBM binding z-score of 0.733.

For ATCTCCAGGTAAGACTCAGTTCAGTGAAGAACGC, the PBM binding z-score was determined as 0.474.

Take CCAGACAGGTGAAAGGTAATTCAGTCTGGTACGC: the PBM binding z-score is 0.643.

CTAACTAGGTCAAGAGGTCAAAGTCCGCTTCCCG yielded a PBM binding z-score of 7.39.
